Shown is part of a subset that was picked to be rich in hits.
FBPA Giardia inh: blocks Giardia fructose-bisphosphate aldolase activity; purified Giardia FBPA; 0.71% of 290,000 active; Potency, µM (series often up to 59.6 µM), for inactives: at the highest dose activity, negative = inhibition, hits mostly inhibitors; A8B2U2; also: potency is read from the fitted curve at half-maximal effect; % is scaled to controls: 0 for no effect and ±100 for the full control effect; nearly all actives have a fitted effect of over 55% in size
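40 nM FBPA preincubated 10 min at RT with compound (up to 57.5 uM final), then substrate plus GAPDH/TPI/NAD/arsenate coupling and diaphorase/resazurin added. Fluorescence read after 20 min at RT, 525/598 nm.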
Sm TGR inh: S. mansoni TGR enzyme inhibition; Q962Y6; purified TGR, DTNB reduction, TNB absorbance 405 nm; Potency, µM (titrated, usually from 114 µM), inactives show top-dose activity change, negative = inhibition, usual class: inhibitors; 3% of 360,000 active; AID 485364; also: potency is read from the fitted curve at half-maximal effect; % is scaled to controls: 0 for no effect and ±100 for the full control effect; nearly all actives have a fitted effect of over 60% in size
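First, TGR (20 nM dispensed) and NADPH were mixed with compound. Second, a 15 min room-temperature incubation followed. Third, further NADPH and then DTNB were added to start the reaction. Finally, TNB absorbance was monitored kinetically.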
Tb PYK inh: inhibitors of Trypanosoma brucei pyruvate kinase. TbPYK enzyme, Kinase-Glo Plus ATP luminescence, 45 min. 0.12% of 410,000 active. Q57TT1. Potency, µM (highest dose often 76.8 µM), without a hit: at the highest dose activity, negative = inhibition, actives largely listed as inhibitors; also: potency is read from the fitted curve at half-maximal effect; % is scaled to controls: 0 for no effect and ±100 for the full control effect; nearly all actives have a fitted effect of over 50% in size
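Assay buffer: 50 mM TEA pH 7.2, 100 mM KCl, 10 mM MgCl2, 0.05% BSA, 0.01% Tween-20. Pyruvate kinase from T. brucei plus substrate met compound, then ADP (130 uM final). Luminescence was read post 45 min RT.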
LmPK inh: blocks Leishmania mexicana pyruvate kinase activity | Potency, µM (top dose mostly 57.5 µM), for inactives: top-dose activity change, negative = inhibition, most hits filed as inhibitors | 0.37% of 290,000 active | AID 1721 | purified LmPK, Kinase-Glo ATP luminescence, 1 h | Q27686; also: potency is read from the fitted curve at half-maximal effect; % is scaled to controls: 0 for no effect and ±100 for the full control effect
Target sequence (Q27686 whole entry, looked up): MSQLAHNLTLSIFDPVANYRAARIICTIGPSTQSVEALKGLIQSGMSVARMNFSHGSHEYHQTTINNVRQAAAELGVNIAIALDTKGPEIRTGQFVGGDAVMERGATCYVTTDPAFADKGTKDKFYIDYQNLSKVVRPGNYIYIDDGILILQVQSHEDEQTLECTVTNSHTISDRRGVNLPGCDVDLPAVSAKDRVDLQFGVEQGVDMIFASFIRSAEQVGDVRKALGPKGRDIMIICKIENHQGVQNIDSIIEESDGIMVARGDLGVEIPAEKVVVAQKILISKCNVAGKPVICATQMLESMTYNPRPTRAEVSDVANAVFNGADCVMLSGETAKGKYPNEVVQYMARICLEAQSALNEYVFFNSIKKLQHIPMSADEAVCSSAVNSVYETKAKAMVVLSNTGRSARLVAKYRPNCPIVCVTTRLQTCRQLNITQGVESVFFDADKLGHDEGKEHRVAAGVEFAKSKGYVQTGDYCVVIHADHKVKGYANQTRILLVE
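qHTS format; LmPK 0.1 nM; substrates PEP 0.5 mM and ADP 0.1 mM. One-hour room-temperature incubation, then coupled luciferase luminescence; 0.5 nM enzyme wells mark activation.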
CHX counter: counter-screen for Shiga toxin inhibitors: cycloheximide protein synthesis inhibition; 12% of 300,000 active; cell reporter, cycloheximide protein synthesis inhibition counterscreen; max response, %; in the data active = max response mostly above about 13%, no sharp cut-off; inactive = mostly below about 14%; also: read at 38.3 µM for the half of the compounds with a filed dose; 0% is about no effect
Shiga inhibitor: blocks Shiga toxin action in Vero cells | inhibition, % at 38.7 µM | 9.2% of 290,000 active | Vero cells, Shiga toxin protein synthesis inhibition reporter | AID 2315; in the data active = inhibition mostly above about 28%, no sharp cut-off; inactive = mostly below about 43%; also: 0% is about no effect
The depositor's hits bear a star; [ ] = another dose, or the depositor's remark. Unless noted, calls follow the shape of the dose curve; as a rule, active = well fitted curve in the direction sought with a large enough effect; inconclusive = small, poorly fitted or top-dose-only effect, or another doubt; inactive = no such curve, though single readings can be large; an effect the other way counts as inactive or inconclusive.

How did COc1cccc(CN2CC(C(=O)N(C)C3CCOCC3)CCC2=O)c1 (configuration not stated) do in these assays?
FBPA Giardia inh: -2.3%; Sm TGR inh: 4.2%; Tb PYK inh: 3.7%; LmPK inh: 4.2%; CHX counter: 14.4*; Shiga inhibitor: 16.7

How did CN(C)/C=C1\C(=O)N(c2ccc([N+](=O)[O-])cc2)N=C1c1ccccc1 do in these assays?
FBPA Giardia inh: -13.2%; Sm TGR inh: -32.7%; Tb PYK inh: -2.0%; LmPK inh: 0.2%; CHX counter: 31.6*; Shiga inhibitor: 93.1*

How did COc1ccc(C(=O)c2ccc(CC#N)s2)cc1 do in these assays?
FBPA Giardia inh: -0.7%; Sm TGR inh: 7.2%; Tb PYK inh: -2.4%; LmPK inh: 2.1%; CHX counter: 23.9*; Shiga inhibitor: 67.8*

Results for CCOC(=O)CC(=O)CSc1nc(-c2cccnc2)cc(C)c1C#N ?
FBPA Giardia inh: 2.4%; Sm TGR inh: 12.7%; Tb PYK inh: -23.8%; LmPK inh: -5.4%; CHX counter: -2.0; Shiga inhibitor: -17.8

How did Cc1cccc(/C=N/NC(=O)CN2CCCCCCC2)c1 do in these assays?
FBPA Giardia inh: -16.5%; Sm TGR inh: 2.5%; Tb PYK inh: 3.5%; LmPK inh: -18.2%; CHX counter: 14.5; Shiga inhibitor: 12.2

What do the screens show for `COC(=O)CCC(=O)OC1(C)C(=O)C2=CN(Cc3ccc(OC)cc3)C(c3ccc(OC)cc3)=CC2=C(Br)C1=O` (configuration not stated)?
FBPA Giardia inh: inconclusive; Tb PYK inh: -4.0%; LmPK inh: -7.7%[11.5 µM]

How did O=C(CN1CCCCCC1)N/N=C/c1ccc(Cl)c(Cl)c1 do in these assays?
FBPA Giardia inh: -1.7%; Sm TGR inh: 0.0%; Tb PYK inh: 3.7%; LmPK inh: -4.2%; CHX counter: 28.9*; Shiga inhibitor: 29.5

What do the screens show for `Cc1ccccc1OCc1nc2ccccc2[nH]1`?
FBPA Giardia inh: -13.4%; Sm TGR inh: 10.4%; Tb PYK inh: -2.4%; LmPK inh: 17.8µM*; CHX counter: 56.8*; Shiga inhibitor: 62.0*

How did C=CCc1cc(OC)ccc1OCCN1CC(C)OC(C)C1 (configuration not stated) do in these assays?
FBPA Giardia inh: inconclusive; Sm TGR inh: 0.5%; Tb PYK inh: -9.8%; LmPK inh: -4.1%; CHX counter: -1.2

Results for COc1cccc(OC)c1C(=O)Nc1nnc(C)s1 ?
Sm TGR inh: 9.3%; Tb PYK inh: 2.4%

How did Fc1cccc(/C=N/Nc2ncnc3nc[nH]c23)c1 do in these assays?
FBPA Giardia inh: -1.7%; Sm TGR inh: -14.0%; Tb PYK inh: -16.0%; LmPK inh: inconclusive; CHX counter: 82.7*; Shiga inhibitor: 70.5*

Results for Cc1nnc(N2CCN(C(=O)Nc3cccc(C(F)(F)F)c3)CC2)c2nn(-c3ccccc3)c(C)c12 ?
Sm TGR inh: -1.0%; Tb PYK inh: 2.0%

How did COc1ccc(C)cc1NC(=O)c1cc(S(=O)(=O)N2CCc3ccccc3C2)ccc1F do in these assays?
Sm TGR inh: 10.7%; Tb PYK inh: -2.3%

How did COc1ccc(NC(=O)N2CC[C@@]3(CCCN(C(=O)c4cnccn4)C3)C2)cc1 do in these assays?
FBPA Giardia inh: 2.1%; Tb PYK inh: -0.3%

What do the screens show for `O=C(COC(=O)c1n[nH]c2ccccc12)Nc1cccc(S(=O)(=O)N2CCOCC2)c1`?
FBPA Giardia inh: -2.3%; Sm TGR inh: -1.8%; Tb PYK inh: 0.8%; LmPK inh: 12.3%; CHX counter: 5.7; Shiga inhibitor: 27.9

How did Cc1nnsc1SCCNC(=O)Nc1ccc(Cl)cc1 do in these assays?
FBPA Giardia inh: 0.0%; Sm TGR inh: -2.2%; Tb PYK inh: 0.0%; LmPK inh: 2.0%; CHX counter: 23.7*; Shiga inhibitor: 81.8*

What do the screens show for `CCN(CC)S(=O)(=O)c1ccc2c(c1)nc(CN(C)C(=O)Nc1ccc(C)c(Cl)c1)n2C`?
Sm TGR inh: -1.3%; Tb PYK inh: -1.2%

What do the screens show for `O=C(Nc1ccc(F)cc1F)NC1CCCc2ccccc21` (configuration not stated)?
Sm TGR inh: -18.7%; Tb PYK inh: 2.7%; LmPK inh: 0.3%; CHX counter: -3.3; Shiga inhibitor: -5.2

How did COc1cc(C2C(C(=O)Nc3ccccc3)=C(C)Nc3nnnn32)cc(OC)c1OC (configuration not stated) do in these assays?
Sm TGR inh: -0.1%; Tb PYK inh: 5.7%

Results for CC(C)CC(=O)C1=C(O)C(=O)N(Cc2ccccc2)C1c1ccccc1 (configuration not stated) ?
FBPA Giardia inh: -12.2%; Sm TGR inh: -21.1%; Tb PYK inh: 12.4%; LmPK inh: 9.9%; CHX counter: 1.4

Results for O=C(NCCc1ccccc1)c1ccccc1NS(=O)(=O)N1CCCC1 ?
FBPA Giardia inh: -0.5%; Sm TGR inh: 1.8%; Tb PYK inh: -1.1%; LmPK inh: -6.0%; CHX counter: 33.3*; Shiga inhibitor: 42.6*

Results for CCc1ccc(Nc2nnc(SCC(=O)NCCN3C(=O)CSC3=O)s2)cc1 ?
FBPA Giardia inh: 4.5%; Sm TGR inh: -0.2%; Tb PYK inh: 6.5%; LmPK inh: -18.8%; CHX counter: 40.5*; Shiga inhibitor: 53.5*

How did O=C(NCc1cccc2ccccc12)[C@H]1C[C@@H]1[C@H](NP(=O)(c1ccccc1)c1ccccc1)c1ccccc1 do in these assays?
FBPA Giardia inh: -6.2%

How did O=C(NC(=S)NCc1ccccc1)c1cccnc1 do in these assays?
FBPA Giardia inh: -6.1%; Sm TGR inh: -6.7%; Tb PYK inh: -1.2%; LmPK inh: -12.8%; CHX counter: 8.0; Shiga inhibitor: 1.7

Screens from PubChem BioAssay.
